# Test results as given in PubChem BioAssay AID1080 (Emory University Molecular Libraries Screening Center, 2008).
# The whole screen tested about 1,300 compounds, of which about 640 (49%) were called active.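 Rule for the calls: active = cAMP induction above 50% in the main assay while under 30% in all four parallel counter assays; inactive = the rest.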 The set was probably picked from earlier hits. Not all results are given here.
# Key:
# [1] = EP2 hit retest with parallel cAMP counter-assays – cell-based, five parallel assays, C6 glioma, HEK293, counter-screen for EP2 modulator project, confirmation (AID 1080); details: C6 glioma EP2 cells, cAMP HTRF induction
# [2] = target: Prostaglandin E2 receptor EP2 subtype (Homo sapiens) (UniProt P43116); assay: as above; details: C6 glioma EP2 cells, cAMP HTRF induction; stronger effect = higher value; screened at 20 µM (by protocol); percent of 1 uM PGE2 response; plus low (about EC15) PGE2 agonist
# [3] = measured here: EP4 receptor counter-screen, percent of 1 uM PGE2 response, plus low (about EC15) PGE2 agonist
# [4] = measured here: beta2 adrenergic HEK293 counter-screen
# [5] = measured here: cAMP conditions counter-screen
# [6] = measured here: parent C6 cells counter-screen
Compound,"cAMP induction [1, 3] [%]","cAMP induction [1, 4] [%]","cAMP induction [1, 5] [%]","cAMP induction [1, 6] [%]",cAMP induction [2]
O=C(CN1CCCCC1)N1c2ccccc2Sc2ccc(C(F)(F)F)cc21,-11.3,-1.41,-5.21,-5.14,47.3% (inactive)
CC(C)Oc1ccc(Cc2n[nH]c(=S)n2Cc2ccccc2)cc1Cl,-4.47,-10.4,0.63,2.28,40% (inactive)
Cc1ccccc1C(=O)Nc1ccccc1Sc1ccccc1,-6.34,-0.06,-1.62,-1.24,73.7% (active)
CCC(C)(C)c1ccc(OCC(=O)N(C)C)c(C(C)(C)CC)c1,-18,-18.7,-1.65,-11.3,18.5% (inactive)
CCOC(=O)c1c(N)nn(C(=O)c2ccccc2)c1-c1ccccc1,-2.57,-8.03,0.963,-2.53,53.3% (active)
O=c1c2ccccc2c(-c2ccc(Br)cc2)nn1Cc1ccccc1,4.3,8.28,-3.64,0.753,72.8% (active)
Oc1ccc(/C=N/N(Cc2ccccc2)c2ccccc2)cc1,-13.7,-14.9,-0.103,2.51,55.2% (active)
COc1ccc(C)c(Cn2c(-c3nonc3N)nc3ccccc32)c1,4.7,-6.52,1.9,1.52,69.6% (active)
Cc1ccc(-n2c(SCC(=O)Nc3ccc4c(c3)OCO4)nnc2-c2ccoc2C)cc1,7.89,-0.777,-1.2,-1.05,40.3% (inactive)
CCCCCn1c(SCCC(C)C)nc2c1c(=O)[nH]c(=O)n2C,-16.3,-18.1,1.4,-0.767,59.3% (active)
CCCCOc1ccc(-c2nnc(-c3ccco3)o2)cc1,-1.8,-7.34,3.34,3.09,50.4% (active)
